Source: PubChem (several laboratories)
Sampled rows, rich in hits. Any-hit rate of the full collection: about 3.5%.
BoNT-F LC inh: blocks Botulinum neurotoxin F light chain protease; Multiplex microsphere protease cleavage assay, flow cytometry; inhibition, % at 10 µM; hit rate 0.22% among 360,000; in the data active means inhibition above about 35%, passing the limit was not always enough; inconclusive means no clear call, values can overlap the other calls; further: plate controls were buffer without enzyme for full effect and enzyme alone for no effect
BoNT-A LC inh2: inhibitors of Botulinum neurotoxin A light chain protease; multiplex microsphere protease substrate cleavage, flow cytometry; hit rate 0.17% among 360,000; inhibition, % at 10 µM; AID 588499; further: plate controls were buffer without enzyme for full effect and enzyme alone for no effect
Bead autofluor: flagged as autofluorescent in microsphere protease counterscreen. compound autofluorescence counterscreen, microsphere flow cytometry; hits give high values. fluorescence intensity (no concentration beside the values). hit rate 3.1% among 360,000. AID 624483; in the data active means fluorescence intensity above about 16000; inconclusive means no clear call, values can overlap the other calls
Vc quorum ag: induces V. cholerae light production without autoinducers; activation, % at 18.7 µM; V. cholerae BH1578 lux reporter, luminescence, 6 h; hit rate 0.16% among 350,000; in the data active means activation mostly above about 9.7%, no sharp cut-off; inconclusive means no clear call, values can overlap the other calls; inactive means mostly below about 3.7%
Anthrax LF prot: inhibitors of Bacillus anthracis lethal factor protease | P15917 | multiplex microsphere protease cleavage assay, LF | inhibition, % at 10 µM | hit rate 0.12% among 360,000; further: plate controls were buffer without enzyme for full effect and enzyme alone for no effect
Target sequence (P15917 whole entry, looked up): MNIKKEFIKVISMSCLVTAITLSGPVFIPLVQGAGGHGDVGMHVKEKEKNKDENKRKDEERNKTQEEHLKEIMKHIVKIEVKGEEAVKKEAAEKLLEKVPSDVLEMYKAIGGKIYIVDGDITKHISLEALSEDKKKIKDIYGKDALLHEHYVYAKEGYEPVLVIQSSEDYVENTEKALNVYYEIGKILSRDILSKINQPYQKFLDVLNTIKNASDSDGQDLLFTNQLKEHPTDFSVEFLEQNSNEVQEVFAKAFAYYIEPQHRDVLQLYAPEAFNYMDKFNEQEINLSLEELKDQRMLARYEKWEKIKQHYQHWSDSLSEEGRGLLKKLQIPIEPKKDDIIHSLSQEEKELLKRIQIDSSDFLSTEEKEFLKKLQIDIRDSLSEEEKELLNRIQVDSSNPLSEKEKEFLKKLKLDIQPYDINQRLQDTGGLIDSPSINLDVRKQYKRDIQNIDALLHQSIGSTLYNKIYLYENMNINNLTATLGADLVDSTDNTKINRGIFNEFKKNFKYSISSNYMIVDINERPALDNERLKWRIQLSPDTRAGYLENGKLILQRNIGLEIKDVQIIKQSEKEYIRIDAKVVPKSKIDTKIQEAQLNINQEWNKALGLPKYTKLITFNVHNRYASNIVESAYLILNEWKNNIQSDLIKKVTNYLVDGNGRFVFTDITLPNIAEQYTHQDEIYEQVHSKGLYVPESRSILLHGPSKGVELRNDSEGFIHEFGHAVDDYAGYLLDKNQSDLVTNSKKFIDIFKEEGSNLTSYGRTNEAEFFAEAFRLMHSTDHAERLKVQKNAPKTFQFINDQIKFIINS
An asterisk follows results filed as active; i = inactive; ? = inconclusive; . = no result given. Unless noted, no stated cut-off is given here; in the data, active means inhibition above about 30%; inconclusive means no clear call, values can overlap the other calls; inactive means below that.

SMILES	BoNT-F LC inh	BoNT-A LC inh2	Bead autofluor	Vc quorum ag	Anthrax LF prot
CC1C(=O)N2CCCc3cc(NC(=O)COc4ccc(Cl)cc4)cc1c32 (stereo unspecified)	.	.	.	0	.
O=C(NCCC(NS(=O)(=O)OCC(Cl)(Cl)Cl)c1ccccc1)C(F)(F)F (stereo unspecified)	-3	0	3520	0	-3
O=C(COc1ccc2ccccc2c1Br)Nc1ncn[nH]1	4	4	21352*	i	-6
COc1ccc(Cc2nnc(SCC(=O)NCCc3ccccc3)o2)cc1	-7	?	21339*	-3	-1
CCCc1nn(C)c2c1C(c1cccnc1)C(C#N)=C(N)O2 (stereo unspecified)	-6	-3	23902*	3	-2
CCn1c(SCC(=O)N(C)Cc2ccc(OC)c(F)c2)nc2cc(S(N)(=O)=O)ccc21	-4	0	4205	0	-4
O=C(Oc1c(Cl)cc(Cl)c2ccccc12)N1CCCC1	2	0	22642*	-1	-4
COCC(C)NC(=O)c1ccc(N(C)C)cc1 (stereo unspecified)	-6	-2	17509*	-7	-2
Cc1ccc(S(=O)(=O)N2CCN(c3nc(C(C)C)c4c(c3C#N)CC(C)(C)OC4)CC2)cc1	7	4	22172*	0	-1
COC(=O)c1ccc(COc2ccc(Cl)cc2)o1	-2	1	3301	i	-6
COc1cc(CNCc2ccccc2)c(Br)cc1OC1CCCC1	-18	0	2596	0	-4
N/C(=N\OC(=O)c1ccc(F)cc1)c1ccccc1	-8	-7	22601*	i	-2
O=C(c1cccs1)N(Cc1cccc(Cl)c1)C1CCS(=O)(=O)C1 (stereo unspecified)	-3	?	21176*	i	0
CCOC(=O)Cc1csc(/N=C/c2c(O)n(-c3ccccc3C(F)(F)F)c(=O)c3ccccc23)n1	2	1	1940	i	2
CCOC(=O)C1(C)NC(c2cccc(C)c2)C2C(=O)N(c3ccccc3)C(=O)C21 (stereo unspecified)	-3	-2	3743	i	-13
O=C(OCCN1C(=O)c2cccc3c(N4CCOCC4)ccc(c23)C1=O)c1ccccc1Cl	8	37*	3728	0	15
O=C(NCc1ccccc1F)C1CCCN(S(=O)(=O)N2CCOCC2)C1 (stereo unspecified)	2	0	5881	0	-2
O=C(Oc1coc(CSc2ncccn2)cc1=O)c1ccccc1[N+](=O)[O-]	-3	0	4227	i	-7
CN(C)c1nc(Cl)nc(N(C#N)CCOc2ccccc2)n1	-2	0	3972	i	-4
Cc1ccccc1-c1nc(CN2CCC(C(=O)NCC3CCCO3)CC2)c(C)o1 (stereo unspecified)	-6	-4	25315*	i	-8
COc1ccc(-c2nn(-c3ccccc3)cc2/C=C2/SC(=S)N(Cc3ccco3)C2=O)c(C)c1	37*	30*	12304	2	36*
Brc1ccc(-c2cn3c(n2)SCC3)cc1	-5	0	2096	-1	-1
CCCC(=O)Nc1ccc(C#Cc2ccccc2)cc1	5	4	18787*	i	-8
O=C(c1cc2cc(Br)ccc2oc1=O)N1CCN(c2ccccn2)CC1	0	0	16477*	0	-3
COC(=O)c1ccccc1NC(=O)c1cc2nc(C3CC3)cc(C(F)(F)F)n2n1	-3	-4	21329*	i	-2
SMILES	BoNT-F LC inh	BoNT-A LC inh2	Bead autofluor	Vc quorum ag	Anthrax LF prot
Cc1cccc(NC(=S)NNC(=S)NCc2ccccc2)c1	-1	1	22617*	i	0
CCOC(=O)c1c(C)c(C(=O)NCCCN2CCCC2=O)c(C)n1CC	0	2	22714*	-2	0
CC(=O)Nc1ccc(C(=O)CN2CCN(c3ccccc3)CC2)cc1	-4	2	5682	0	4
O=C(NCc1cccnc1)C(=O)Nc1cc2c3c(c1)CC(=O)N3CCC2	6	0	4930	i	-1
Cc1nnc(SCCC(=O)Nc2nc(-c3ccccc3)ns2)s1	-6	-2	16875*	i	-4
O=C(c1ccccc1)c1ccc(C(=O)N2CCOCC2)cc1	2	1	3028	.	-2
OCCNc1cc(Cl)ncn1	0	-2	6852	0	-4
COc1ccc(NC(=O)CN(c2cccc(C(F)(F)F)c2)S(C)(=O)=O)cc1OC	9	3	20812*	i	0
COc1cccc(NC(=O)CSc2nnc(-c3ccoc3C)n2C)c1	2	0	4990	0	0
CC(=O)c1sc(N/N=C2\CC3CCC2(C)C3(C)C)nc1C (stereo unspecified)	-14	-3	5374	0	-15
Cc1sc2nc(SCC(=O)OC(C)C)n(C)c(=O)c2c1C	-6	-2	11032	0	-11
Oc1ccc(N=Cc2ccc(-c3cccs3)s2)cc1	-2	1	16163*	0	-1
CCn1c2c(c3cc(Br)ccc31)CCC/C2=N\O	-24	-19	29475*	1	-5
COc1ccc(-c2cc3nc4n(c(=O)c3s2)CCCCC4)cc1	-1	0	6420	-1	-8
CCN1C(=O)N(S(=O)(=O)c2ccc(C)cc2)[C@@H](c2ccccc2)C(C(=O)OC)=C1C	11	1	3865	i	5
C(#CCN1CCCC1)CC(c1ccccc1)c1ccccc1	-5	-2	3922	0	-1
COc1ccc(CCNC(=O)c2cnn(-c3ccc(C)c(C)c3)c2NC(=O)c2ccco2)cc1OC	6	?	22833*	-3	-1
O=C(NC1CCCCCC1)C1c2ccccc2C(=O)N1CCCN1CCOCC1 (stereo unspecified)	-2	?	20267*	2	1
CCc1ccc(N2CN(Cc3cccnc3)CNC2=S)cc1	3	0	4108	-1	-3
CCN(CC(=O)Nc1ccc(OC)cc1)CC(=O)Nc1cccc(S(=O)(=O)N2CCOCC2)c1	0	0	3802	-1	3
Cc1ccc(C(=O)N(CN2CCCC2=O)c2ccccc2)cc1	-24	-19	?	i	-28
COc1ccc(CNC(=O)CNC(=O)c2c(C)nn(C)c2Cl)cc1	-1	-1	4348	-1	-3
Cc1cccc2cc(C(c3nnnn3Cc3ccccc3)N3CCN(c4ccccc4)CC3)c(=O)[nH]c12 (stereo unspecified)	-8	-4	18218*	i	-3
O=C(O)C1CCCN1S(=O)(=O)c1ccccc1 (stereo unspecified)	5	3	20858*	i	0
Cc1cccn2c(=O)nc(SCC(=O)N3CCCC3)nc12	2	4	?	i	0
COC(=O)c1ccc(CN2CCN(CCc3ccccc3)C(CCO)C2)cc1 (stereo unspecified)	1	1	4274	i	-5
Cc1cc(NS(=O)(=O)c2ccc(NC(=O)NC3CCCCC3)cc2)no1	-5	-4	17035*	-1	-7
Cc1cc(N2CCOCC2)cc(C)[n+]1[O-]	0	-1	16435*	i	-4
